Assay outcomes deposited in PubChem BioAssay by National Center for Advancing Translational Sciences (NCATS).
Most compounds without a hit are left out; they make up all but 2.4% or so of the library.
Pol eta inh = blocks human DNA polymerase eta activity; Potency, µM (top dose mostly 114 µM), usual class: inhibitors; actives 1.2% (n = 390,000); recombinant Pol eta, fluorescent DNA replication assay
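Pol eta at 10 nM preincubated with compounds 15 min at room temperature; reaction started with fluorescent substrate (50 nM final) and read kinetically at 0 and 10 min.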
Pol iota inh = blocks human DNA polymerase iota activity. Q9UNA4. Pol iota fluorescent replication assay, 10 min. Potency, µM (titrated, usually from 115 µM), hits mostly inhibitors. actives 1% (n = 390,000). AID 588590
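Fluorescent replication assay read twice, at 0 min and 10 min after adding 50 nM (final) substrate. Enzyme (10 nM) and compounds were first incubated 15 min at room temperature; enzyme-free buffer wells were negative controls.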
WRN helicase inh-1 = blocks human WRN helicase; Q14191; WRN helicase unwinding, fluorescent forked duplex, kinetic; Potency, µM (highest dose often 114 µM), most hits filed as inhibitors; actives 0.46% (n = 360,000); AID 651768; also: nearly all actives have a fitted effect of over 55% in size
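Screening of the MLSMR collection measured strand separation of a quenched forked DNA duplex (100 nM) by 20 nM WRN with 2 mM ATP, all final. Compounds were preincubated with enzyme 15 min at room temperature.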
POLB inh = DNA polymerase beta (human) inhibition; P06746; Pol beta primer extension/strand displacement, fluorescence kinetic; Potency, µM (titrated, usually from 114 µM), usual class: inhibitors; actives 1.3% (n = 340,000)
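Enzyme-only controls used 10 nM Pol beta; buffer lacking enzyme served as negative control. Compound preincubated 15 min, then 50 nM substrate added; 0 and 10 min reads at room temperature.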
FEN1 inh = blocks human flap endonuclease 1; Potency, µM (highest dose often 114 µM), most hits filed as inhibitors; P39748; actives 0.35% (n = 390,000); AID 588795; Recombinant FEN1 flap cleavage, fluorescence, 15 min; also: nearly all actives have a fitted effect of over 65% in size
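Reaction started by adding substrate (50 nM final) to 10 nM enzyme after 15 min room-temperature compound preincubation. Reads at 0 and 15 min, with data normalized and fitted to a four-parameter Hill equation.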
Pol kappa inh = blocks human DNA polymerase kappa activity | Q9UBT6 | purified Pol kappa, fluorescent DNA synthesis assay, 10 min | Potency, µM (highest dose often 107 µM), actives largely listed as inhibitors | actives 0.53% (n = 400,000) | AID 588579
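10 nM Pol kappa preincubated 15 min at room temperature with compounds, then reaction started with substrate at 50 nM final. Fluorescence read kinetically at 0 and 10 min; buffer-only wells served as negative control.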
WRN helicase inh-2 = confirmation of human WRN helicase inhibitors; shares compounds with WRN helicase inh-1; WRN helicase DNA unwinding, fluorescence kinetic; Potency, µM (top dose mostly 57.1 µM), most hits filed as inhibitors; actives 63% (n = 610); AID 720497; also: nearly all actives have a fitted effect of over 65% in size
TO displacement = counter-screen for WRN helicase inhibitors: DNA binding. shares compounds with WRN helicase inh-1. actives 10% (n = 610). Potency, µM (highest dose often 57.1 µM), actives largely listed as inhibitors. thiazole orange DNA binding displacement, fluorescence;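 also: drop in dye fluorescence marks compound binding to DNA; nearly all actives have a fitted effect of over 60% in size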
BLM helicase inh = blocks human BLM helicase in WRN counterscreen. actives 60% (n = 610). shares compounds with WRN helicase inh-1. Potency, µM (series often up to 57.1 µM), actives largely listed as inhibitors. Recombinant BLM helicase DNA unwinding, red fluorescence. AID 720503; also: nearly all actives have a fitted effect of over 60% in size
A number is an active result; – = inactive; ? = inconclusive; · = no result shown; [ ] = remark or other dose. Calls follow the shape of the dose curve; as a rule, active = well fitted curve in the direction sought with a large enough effect; inconclusive = small, poorly fitted or top-dose-only effect, or another doubt; inactive = no such curve, though single readings can be large; an effect the other way counts as inactive or inconclusive.

SMILES	Pol eta inh	Pol iota inh	WRN helicase inh-1	POLB inh	FEN1 inh	Pol kappa inh	WRN helicase inh-2	TO displacement	BLM helicase inh
O=C1NC(=O)C(=Cc2ccccc2[N+](=O)[O-])C(=O)N1	–	–	40µM	·	–	–	–	–	–
O=C(O)Cn1cc(/C=C2\C(=O)NC(=O)N(c3ccc(Br)cc3)C2=O)c2ccccc21	?	32µM	?	–	?	–	–	–	17µM
CC(=O)[O][Hg][c]1ccccc1	·	·	·	·	·	–[19.4 µM]	·	·	·
CCC1(CC)CCNC1=O	·	·	·	·	·	–	·	·	·
NCC(=O)c1ccc(Cl)c(Cl)c1	·	–	·	·	–	–	·	·	·
CN1Cc2c(ccc3c2OCO3)C2C(O)Cc3cc4c(cc3C21)OCO4 (stereo not given)	·	·	·	·	·	–[19.4 µM]	·	·	·
O=c1c2ccccc2nc(/C=C/c2ccccc2)n1-c1ccc(O)cc1	–	–	–	–	–	–	·	·	·
C[C@]12CC[C@@H]3[C@@H](CCC4=CC(=O)CC[C@@H]43)[C@@H]1CC[C@@H]2OC(=O)CCc1ccccc1	·	·	·	·	·	–	·	·	·
CCCCN1C(=O)/C(=C/c2ccc(N(C)C)cc2)C(=O)N(Cc2ccco2)C1=O	40µM	?	28µM	22µM	?	25µM	?	–	22µM
CCCCN1C(=O)/C(=C\c2ccco2)C(=O)N(CCc2ccccc2)C1=O	40µM	?	32µM	8.9µM	56µM	25µM	?	–	22µM
CCCCn1c(=O)c(C=Nc2ccc(Cl)cc2)c(O)n(Cc2ccco2)c1=O	–	–	–	–	–	–	·	·	·
CN1C(=O)/C(=C\c2ccc(Br)s2)C(=O)NC1=S	?	?	18µM	?	?	–	?	–	?
C=CCc1cc(C=C2C(=O)N(C)C(=O)N(C)C2=O)cc(OCC)c1OCc1ccccc1	?	–	45µM	–	–	–	–	–	?
COc1cc2nc(N3CCCN(C)CC3)nc(N(C)C3CCN(C)CC3)c2cc1OC	·	–	·	·	?	–	·	·	·
O=c1c2ccccc2nc(/C=C/c2cccnc2)n1Cc1ccccc1	?	2.8µM	32µM	–	89µM	–	–	–	–
